Active and inactive are the calls of the source. Rule as the data show it: active = inhibition above about 31%; inactive = the rest.
Experiment: reversal of MRP1-mediated doxorubicin resistance, pilot screen, H69AR cells, doxorubicin co-treatment (AID 601)
Details: H69AR cells, CellTiter-Glo, 72 h; compound alone cytotoxicity; at 10 µM

Row | Compound | viability [%]
1 | Cc1cc(C)c2[nH]c(=O)c(C(c3nnnn3Cc3ccc4c(c3)OCO4)N3CCC(C)CC3)cc2c1 (configuration not stated) | 86.7
2 | Cc1ccc(CNC(=O)CSc2n[nH]c(N)n2)cc1 | 96.6
3 | C=C(C)Cn1c(N2CCN(CC)CC2)nc2c1c(=O)[nH]c(=O)n2C | 85.7
4 | Cc1cc(C(=O)CN2C(=O)c3ccccc3C2=O)c(C)n1Cc1cccs1 | 86.3
5 | Cc1ccc2nc(NCCCN3CCOCC3)c(C=NCCCN3CCOCC3)c(=O)n2c1 | 81.9
6 | O=C(Cn1cnc2ccccc2c1=O)NCCC(=O)N1CCN(c2ccccc2)CC1 | 92
7 | O=C(C1CCC1)N1CCc2cc(S(=O)(=O)N3CCc4ccccc4C3)ccc21 | 89
8 | CCC(=O)N1CCc2cc(Br)cc(S(=O)(=O)CCC(=O)NCC3CCCO3)c21 (configuration not stated) | 92.8
9 | Cc1nc2ccccc2n1CCC(=O)Nc1cccc(F)c1 | 79.9
10 | CN(C)C(=O)N1CCC(C(=O)NC2CCCCCCC2)CC1 | 92.9
11 | O=C(CSCCSCC(=O)c1ccco1)c1ccco1 | 101
12 | O=c1cnnc(NCc2ccccc2)[nH]1 | 103
13 | COc1ccccc1C1CC(c2ccc(C)cc2)Nc2ncnn21 (configuration not stated) | 102
14 | O=c1cc(CSc2ccccn2)c2ccccc2[nH]1 | 93.1
15 | COC(=O)CC1SC(=O)NC1=O (configuration not stated) | 105
16 | Cc1ccc(C)c(N2CCN(S(=O)(=O)c3ccc4c(c3)OCCO4)CC2)c1 | 106
17 | O=C(NCCC1=CCCCC1)c1cc2c(s1)CS(=O)(=O)C2 | 88.5
18 | Cc1c(C(=O)OC(C)C)[nH]c2c1C(=O)CCC2 | 106
19 | Cc1cc(NCCN2CCCCC2)n2c(nc3ccccc32)c1C#N | 85.1
20 | CCOC(=O)Cn1nc(-c2ccc(C)cc2)ccc1=O | 100

Experiment: 384-well plate pilot, post-Golgi transport modulator project, inhibition of yeast transport mutant growth (AID 636)
Details: absorbance 615 nm, about 18 h, stronger effect = higher value

Row | Compound | inhibition
21 | CCOc1ccccc1CNC(=O)CCN1C(=O)COc2ccccc21 | -1.15% (inactive)
22 | CCOc1ccccc1CN1C(=O)c2ccccc2C1C(=O)NCC1CCCO1 (configuration not stated) | -1.47% (inactive)
23 | O=C(CCCc1cccs1)Nc1nc2c(s1)CCCC2 | -9.19% (inactive)
24 | COc1ccc(-c2noc(CCCC(=O)O)n2)cc1 | -6.4% (inactive)
25 | CCCN(Cc1cc2cc(C)ccc2[nH]c1=O)C(=O)c1cccc(OC)c1 | -7.07% (inactive)
26 | COC(=O)c1cnc2c(C(F)(F)F)cccc2c1OC | -5.33% (inactive)
27 | COc1ccccc1Nc1ccc(C(=O)NC2CCCCC2)cn1 | -3.92% (inactive)
28 | COc1cccc(C(=O)Nc2ncc3c(n2)CC(C)CC3=O)c1 (configuration not stated) | -2.16% (inactive)
29 | Cc1ccc(-n2c(Cn3cnc4ccccc43)nnc2SCC(=O)O)cc1 | -4.13% (inactive)
30 | COCCNc1oc(-c2ccc(C)cc2)nc1C#N | -4.46% (inactive)
31 | c1cn(C23CC4CC(CC(C4)C2)C3)cn1 | -5.6% (inactive)
32 | CCN(Cc1cc2ccccc2[nH]c1=O)S(=O)(=O)c1ccccc1 | -4.59% (inactive)
33 | CCCCn1nc(C(=O)N2CCc3ccccc32)c2ccccc2c1=O | -0.4% (inactive)
34 | Cc1ccc(NCc2nnc(SCC(=O)N3CCCCC3)n2CC2CCCO2)c(C)c1 (configuration not stated) | -6.8% (inactive)
35 | COC(=O)c1[nH]c2ccc(F)cc2c1NS(=O)(=O)c1ccc(OC)cc1OC | -6.76% (inactive)
36 | O=c1cc(COn2nnc3ccc(C(F)(F)F)cc32)nc2sccn12 | -1.71% (inactive)
37 | CS(=O)(=O)N1CCCC(C(=O)NCCCN2CCc3ccccc3C2)C1 (configuration not stated) | -0.91% (inactive)
38 | CCNc1nc(N2CCOCC2)nc(N(c2ccccc2)c2ccccc2)n1 | -3.55% (inactive)
39 | NC(=O)CSc1nnc(-c2cc3ccccc3o2)n1Cc1ccccc1 | -6.05% (inactive)
40 | CS(=O)(=O)Nc1ccc(C(=O)NCc2ccco2)cc1 | -1.05% (inactive)
41 | Cc1cc(C)c2[nH]c(=O)c(C(c3nnnn3Cc3ccc4c(c3)OCO4)N3CCC(C)CC3)cc2c1 (configuration not stated) | -4.67% (inactive)
42 | Cc1ccc(CNC(=O)CSc2n[nH]c(N)n2)cc1 | 0.79% (inactive)
43 | C=C(C)Cn1c(N2CCN(CC)CC2)nc2c1c(=O)[nH]c(=O)n2C | -1.07% (inactive)
44 | Cc1cc(C(=O)CN2C(=O)c3ccccc3C2=O)c(C)n1Cc1cccs1 | -9.45% (inactive)
45 | Cc1ccc2nc(NCCCN3CCOCC3)c(C=NCCCN3CCOCC3)c(=O)n2c1 | -0.39% (inactive)
46 | O=C(Cn1cnc2ccccc2c1=O)NCCC(=O)N1CCN(c2ccccc2)CC1 | -3.25% (inactive)
47 | O=C(C1CCC1)N1CCc2cc(S(=O)(=O)N3CCc4ccccc4C3)ccc21 | -5.47% (inactive)

From PubChem BioAssay
